The values that follow come from PubChem BioAssay.

The nature of this test: probe aNOTCH2 binding on compound microarray – biochemical, small-molecule microarray, 635/667 nm fluorescence, primary screen (AID 1121).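 Note: score merges feature fluorescence read at 667 nm with its signal to noise.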 The note with it: higher = more signal.
`Cc1cc(C)cc(N2C(=O)CSC2c2cccc([N+](=O)[O-])c2)c1` (stereo not drawn) returned a composite z-score of -0.124.

On to `COCCOC(=O)N1C(=O)[C@@]2(c3cc(C#CC4(O)CCCCCC4)ccc31)[C@H](c1ccc(O)cc1)N1[C@H](c3ccccc3)[C@H](c3ccccc3)OC(=O)[C@H]1[C@@H]2C(=O)NC[C@H](O)c1ccccc1`, for which the composite z-score was determined as 0.0296. Regarding `COC(=O)c1cn(C[C@@H](Cc2ccccc2)NC(=O)N[C@H](CO)CCc2oc(C(C)=O)c(C(=O)OC)c2C(=O)OC)nn1`, the composite z-score is -0.128.

Turning to `COC(=O)[C@@]1(Cc2ccccc2)[C@H]2c3cc(C(=O)N(C)C)n(Cc4c(CO)[nH]cc(C)c4=O)c3C[C@H]2CN1C(=O)c1ccccc1`, the composite z-score is -0.0351. For the compound `CC(=O)NCCCC[C@@H]1NC(=O)[C@@H]2C[C@H](C(=O)NCCCC[N+](C)(C)C)[C@H](c3ccc(O)cc3)N2C1=O`, the composite z-score was -0.0467.

Compound `COc1ccc([Si](C)(C)[C@@H]2[C@@H](CC(=O)N3Cc4ccccc4C[C@H]3CO)O[C@]3(C(=O)N(C)c4ccccc43)[C@H]2C)cc1` showed a composite z-score of 0.014. The compound `COCCOC(=O)N1C(=O)[C@@]2(c3cc(C#CC4=CCCCC4)ccc31)[C@H](C(N)=O)[C@H]1C(=O)O[C@H](c3ccccc3)[C@H](c3ccccc3)N1[C@@H]2c1ccccc1OCCO` showed a composite z-score of -0.114. Take `COC(=O)[C@@]1(Cc2ccc(OC)cc2)[C@@H]2C(=CC(=O)[C@H]2CC(=O)C(=O)N(C)C)CN1C(=O)c1ccccc1`: the composite z-score was 0.358.
